Here are results for 46 molecules from the supplement of paper PMC11150407.

In all, about 2,100 compounds went through this assay and about 180 (8.6%) showed an effect of 50% or more. Shown is part of a subset that was picked to be rich in strong results.

The subject of the test is MOLM1 and UCSD/AML1 (averaged). Nature of the test: cell viability relative to DMSO control (POC); higher = less growth inhibition. Particulars: 1 µM; 72 h. Here is the method: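 Primary viability screen in the 3q26 EVI1-high AML cell lines MOLM1 and UCSD/AML1 (1.5e3 cells/well, 384-well), compounds at 1 uM for 72 h. ATP CellTiter-Glo read-out given as percent of viable cells over DMSO control (POC), averaged over duplicates. DMSO was the negative control and 5 uM etoposide the positive control. This mapping covers the MicroSource Spectrum and Selleck anticancer libraries (drug names).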
For `CC[C@@]1(O)C[C@H](O[C@H]2C[C@H](N(C)C)[C@H](O)[C@H](C)O2)c2c(cc3c(c2O)C(=O)c2c(O)cccc2C3=O)[C@H]1C(=O)OC`, the cell viability was determined as 38.5%.

For `CN[C@@H](C)[C@@H](O)c1ccccc1`, the cell viability was 105%. Then `C/C=C(\C)C(=O)O[C@H]1C[C@@H](OC(C)=O)[C@@]2(C(=O)OC)CO[C@H]3[C@@H](O)[C@@](C)([C@]45O[C@@]4(C)[C@H]4C[C@@H]5O[C@@H]5OC=C[C@@]54O)[C@H]4[C@]1(CO[C@]4(O)C(=O)OC)[C@@H]32`, with 97.3%; and `C[C@H]1CC[C@]2(NC1)O[C@H]1C[C@H]3[C@@H]4CC[C@H]5C[C@@H](O)CC[C@]5(C)[C@H]4CC[C@]3(C)[C@H]1[C@@H]2C`, with 93.3%; and `COc1cc([C@@H]2c3cc4c(cc3[C@H](O)[C@H]3COC(=O)[C@H]23)OCO4)cc(OC)c1OC`, with 6.17%. Turning to `CN(CC[C@H](N)CC(=O)N[C@H]1C=C[C@H](n2ccc(N)nc2=O)O[C@@H]1C(=O)O)C(=N)N`, the cell viability was determined as 114%. For the molecule `O=c1[nH]c2ccccc2n1C1CCN(CCCC(c2ccc(F)cc2)c2ccc(F)cc2)CC1`, the cell viability worked out at 94.7%. For the molecule `CO[C@H]1[C@H](O)[C@H](O[C@H]2CC[C@@]3(C=O)[C@H](CC[C@@H]4[C@@H]3CC[C@]3(C)[C@@H](C5=CC(=O)OC5)CC[C@]43O)C2)O[C@@H](C)[C@@H]1O`, the cell viability amounted to 1.75%.

Consider `CCC(C)C(=O)OC1CC2(C)C(c3ccoc3)OC(=O)CC23OC2(C)OC34C(OC(=O)C(C)C)C3(O)C(OC(=O)C5(C)OC5C)C5(C)CC3(O)C(C)(C5CC(=O)OC)C14O2` (stereo unspecified), for which the cell viability is 91.2%. Regarding `COC(=O)C(c1ccccc1)C1CCCCN1` (stereo unspecified), the cell viability is 89.3%. On to `CC[C@@]1(O)C(=O)OCc2c1cc1n(c2=O)Cc2cc3ccccc3nc2-1`, for which the cell viability amounted to 1.42%. In the case of `O=C([O-])c1ccccc1-c1c2cc(Br)c(=O)cc-2oc2[c]([Hg+])c([O-])c(Br)cc12.[Na+].[Na+].[OH-]`, the cell viability amounted to 87.1%.

In the case of `Cc1c(O)c(O)cc2c1CC=C1[C@@]2(C)CC[C@@]2(C)[C@@H]3C[C@](C)(C(=O)O)CC[C@]3(C)CC[C@]12C`, the cell viability amounted to 11.5%.

In the case of `COC(=O)NC(=S)Nc1ccccc1NC(=S)NC(=O)OC`, the cell viability came to 116%.

For `c1cc2c(cc1[C@H]1OC[C@H]3[C@@H]1CO[C@H]3c1ccc3c(c1)OCO3)OCO2`, the cell viability was found to be 84.6%.

As for `C[C@]12CCC(=O)C[C@@H]1CC[C@@H]1[C@@H]2CC[C@]2(C)C(=O)CC[C@@H]12` [5alpha-ANDROSTAN-3,17-DIONE], the cell viability was 101%.

For the molecule `CC(=O)O[C@H]1C[C@H](O[C@H]2[C@@H](O)C[C@H](O[C@H]3[C@@H](O)C[C@H](O[C@H]4CC[C@@]5(C)[C@H](CC[C@@H]6[C@@H]5C[C@@H](O)[C@]5(C)[C@@H](C7=CC(=O)OC7)CC[C@]65O)C4)O[C@@H]3C)O[C@@H]2C)O[C@H](C)[C@H]1O[C@@H]1O[C@H](CO)[C@@H](O)[C@H](O)[C@H]1O`, the cell viability is 3.89%. For `O=C(O)CCC1NCC2CC1CN1CCCCC21` (stereo unspecified), the cell viability is 93.6%. The result for `C[C@@]12C(=O)OC(=O)[C@]1(C)[C@H]1CC[C@@H]2O1` reads 101%; that for `O=c1ccc2c(O)c3ccoc3cc2o1`, 91.2%.

As to `COC(=O)C1=CCCN(C)C1`, the cell viability stood at 98.5%. Consider `CN1CCc2cc3c(cc2C1O)OCO3` (stereo unspecified), for which the cell viability is 102%. Take `O=C(O)Cc1cnc[nH]1`: the cell viability worked out at 101%. Turning to `C=C[C@H]1CN2CC[C@H]1C[C@H]2[C@H](O)c1ccnc2ccccc12`, the cell viability worked out at 105%. As to `CC1CC(Cl)CCC1C(=O)OC(C)(C)C` (stereo unspecified), the cell viability was found to be 102%. Regarding `CN(C)C(=S)SSC(=S)N(C)C`, the cell viability stood at 1.29%. As to `C=CCC1(C(C)CCC)C(=O)NC(=S)NC1=O` (stereo unspecified), the cell viability was 89.9%. With `c1cncc([C@@H]2CCCCN2)c1`, the cell viability was determined as 107%. Consider `COc1ccc2c(c1OC)C(=O)O[C@H]2[C@H]1c2cc3c(cc2CCN1C)OCO3`, for which the cell viability came to 93.9%.

In the case of `CC(C)=CCCC1(C)C=Cc2c(O)c3c(c(CC=C(C)C)c2O1)OC12C(CC4CC1C(C)(C)OC2(C/C=C(/C)C(=O)O)C4O)C3=O` (stereo unspecified), the cell viability is 94.1%. With `Oc1cc(Cl)ccc1Oc1ccc(Cl)cc1Cl`, the cell viability came to 95.1%. On to `C[C@@H]1O[C@@H](O[C@H]2C[C@@H](O)[C@]3(CO)[C@H]4[C@H](O)C[C@]5(C)[C@@H](C6=CC(=O)OC6)CC[C@]5(O)[C@@H]4CC[C@]3(O)C2)[C@H](O)[C@H](O)[C@H]1O`, for which the cell viability worked out at 1.94%.

With `COc1cc2c(cc1OC)[C@@H]1C(=O)c3ccc4oc(C(C)C)cc4c3O[C@@H]1CO2`, the cell viability was 81.7%. Regarding `COc1cc2c(cc1OC)[C@@H]1C(=O)c3ccc4c(c3O[C@@H]1CO2)CC(C(C)C)O4` (stereo partly specified), the cell viability is 77.8%.

In the case of `COc1cc(OC)c2c(c1)O[C@H](c1ccc(OC)c(OC)c1)[C@@H](O)C2`, the cell viability was 100%.

As for `OC[C@@H]1CCCN2CCCC[C@H]12`, the cell viability was found to be 83%.

As to `C[C@]12CC[C@H]3[C@@H](CC[C@]4(O)C[C@@H](O)CC[C@]34C=O)[C@@]1(O)CC[C@@H]2C1=CC(=O)OC1`, the cell viability came to 3.15%. The result for `CO[C@H]1C[C@H](O[C@H]2CC[C@]3(C=O)[C@H]4CC[C@]5(C)[C@@H](C6=CC(=O)OC6)CC[C@]5(O)[C@@H]4CC[C@]3(O)C2)O[C@H](C)[C@H]1O` reads 3.81%; that for `CCC(C)C(=O)O[C@@H]1C[C@@]2(C)[C@H](c3ccoc3)OC(=O)CC23OC2(C)O[C@]14[C@]1(C)[C@@H](CC(=O)OC)C5(C)CC1(O)[C@](O)(C5OC(=O)C1(C)OC1C)[C@@H](OC(C)=O)[C@]34O2` (stereo partly specified), 95.6%. Then `CNC(=O)Oc1cccc2c1OC(C)(C)C2`, with 85.3%. On to `COC[C@]12CN(C=O)[C@@H]3[C@@H]4[C@H](OC)[C@H]1[C@@]3([C@@H](OC)C[C@H]2O)[C@@H]1C[C@@]2(O)[C@H](OC(=O)c3ccccc3)[C@@H]1[C@]4(OC(C)=O)[C@@H](O)[C@@H]2OC`, for which the cell viability is 111%. With `COc1cc([C@@H]2c3cc4c(cc3[C@H](OC(C)=O)[C@H]3COC(=O)[C@H]23)OCO4)cc(OC)c1OC`, the cell viability turned out to be 6.04%. As for `CC(C)c1ccc2c(c1O)CC[C@H]1C3=C(CC[C@]21C)C(=O)OC3`, the cell viability came out at 89.3%. With `O=C1NC(=O)C(=O)C(=O)N1`, the cell viability was determined as 100%. For `COc1cc2c(cc1OC)[C@@H]1C(=O)c3ccc(OC)c(CC=C(C)C)c3O[C@@H]1CO2`, the cell viability was found to be 103%.

Turning to `CC1=CC(=O)c2c(O)cccc2C1=O`, the cell viability worked out at 74.6%.
